Entries with a potency or affinity are not part of this list.
Assay: HIV-1 Env-mediated cell fusion inhibitors, dose response, CCR5-tropic Env (AID 2279)
Details: CCR5-tropic HIV-1 Env, reporter read-out; series mostly up to 50 µM; inhibition: at the top concentration; call rule not given here

inhibition, inactive:
CC1=C(C(=O)OC(C)C)C(c2ccc(Cl)cc2)n2c(s/c(=C\c3ccc(OCC(=O)O)cc3)c2=O)=N1 (centres undefined) 23.1%, Cc1c(CCC(=O)O)c(=O)oc2c(C)c3occ(-c4ccc(Br)cc4)c3cc12 4.8%, CC(C)S(=O)(=O)C1=NSC2=NC(=O)/C(=C\c3ccc(-c4cccc(C(=O)O)c4)o3)C(=N)N21 1.16%, Cc1cc(/C=c2\sc3nc4ccccc4n3c2=O)c(C)n1-c1ccc(C(=O)O)cc1 34.4%, O=C(CN1C(=O)/C(=C2\SC(=S)N(CCS(=O)(=O)O)C2=O)c2ccccc21)Nc1cccc(Br)c1 0.67%, N#Cc1c(SCC(=O)Nc2nc3ccc(Br)cc3s2)sc2c(O)cc(=O)[nH]c12 -35.2%, O=C(O)c1cc(-c2ccc(/C=C3\NC(=O)N(c4ccc(Cl)cc4)C3=O)o2)ccc1Cl -0.12%, NS(=O)(=O)c1cc(C(=O)NC2CCSc3ccccc32)ccc1Cl (centres undefined) -1.13%, CSc1nc(SCC(=O)O)c2sc3nc(-c4ccccc4)c4c(c3c2n1)CCC4 23.1%, O=C(O)c1ccc(NS(=O)(=O)c2ccc3c(c2)C2C=CCC2C(c2ccccc2F)N3)cc1 (centres undefined) 1.73%, COc1cc(/C=C2/SC(=S)N(CC(=O)O)C2=O)ccc1OCC(=O)Nc1ccc(C)c(C)c1 -12.3%, O=C(O)c1cc(NN=C2c3ccccc3-c3ccccc32)ccc1Cl -10.1%, Cc1ccc(Cl)cc1N1CCN(C(=O)Cc2c(C(=O)O)[nH]c3ccc(Cl)cc23)CC1 -12.9%, CS(=O)(=O)C1=NSC2=NC(=O)/C(=C\c3ccc(OC(=O)c4ccco4)c(Br)c3)C(=N)N21 16.8%

— PubChem BioAssay AID2279 (Southern Research Specialized Biocontainment Screening …, 2010)
